# Laboratory results published in PubChem BioAssay AID2284105 (EPA ToxCast).
# Inconclusive results are not listed. Active and inactive are the calls of the source. How the source made its calls: active means hit-call score of the fitted dose curve at least 0.9, where 1 is the maximum; inconclusive means response in the unintended direction; inactive means score below 0.9.
# Target: human Monoamine Oxidase A (MAO-A), MAOA (gene 4128) (UniProt P21397)
# Assay: ERF_FR_ENZ_hMAOA: Eurofins (ERF) Enzymatic LeadHunter Assay for human Monoamine Oxidase A (MAO-A)
# Method: ERF_FR_ENZ_hMAOA is a biochemical, single-readout assay that uses extracted gene-proteins in a cell-free assay. Measurements were taken 0.33 hour after chemical dosing in a 96-well plate. See Monoamine Oxidase A (MAO-A) Human Enzymatic Assay, Cerep.ERF_FR_ENZ_hMAOA is an assay component calculated from the ERF_FR_ENZ_hMAOA assay. It is designed to measure enzyme activity using a type of enzyme reporter as detected by fluorescence intensity with spectrophotometry technology.Data from the assay component ERF_FR_ENZ_hMAOA was analyzed at the assay endpoint, ERF_FR_ENZ_hMAOA, in the positive analysis fitting direction relative to DMSO as the negative control and baseline of activity. Using a type of enzyme reporter, loss-of-signal activity can be used to understand changes in enzymatic activity as they relate to gene MAOA. To generalize the intended target to other relatable targets, this assay endpoint is annotated to the […] intended target family, where the subfamily is monoamine oxidase.
# Human cells are incubated for 45 minutes at room temprature with Kynuramine, diHCl at 350 uM as sunstrate. Test Sample Requirements: Minimum for 1) Screen: 60 ul of 10 mM stock -OR- 1 mg (pre-weighed) for 10 uM final testing. 2) Dose Response: 90 ul of 10 mM stock -OR- 1 mg (pre-weighed) for a top concentration at 10 uM.
# human Monoamine Oxidase A (MAO-A), MAOA (gene 4128), sequence (P21397 whole entry, looked up): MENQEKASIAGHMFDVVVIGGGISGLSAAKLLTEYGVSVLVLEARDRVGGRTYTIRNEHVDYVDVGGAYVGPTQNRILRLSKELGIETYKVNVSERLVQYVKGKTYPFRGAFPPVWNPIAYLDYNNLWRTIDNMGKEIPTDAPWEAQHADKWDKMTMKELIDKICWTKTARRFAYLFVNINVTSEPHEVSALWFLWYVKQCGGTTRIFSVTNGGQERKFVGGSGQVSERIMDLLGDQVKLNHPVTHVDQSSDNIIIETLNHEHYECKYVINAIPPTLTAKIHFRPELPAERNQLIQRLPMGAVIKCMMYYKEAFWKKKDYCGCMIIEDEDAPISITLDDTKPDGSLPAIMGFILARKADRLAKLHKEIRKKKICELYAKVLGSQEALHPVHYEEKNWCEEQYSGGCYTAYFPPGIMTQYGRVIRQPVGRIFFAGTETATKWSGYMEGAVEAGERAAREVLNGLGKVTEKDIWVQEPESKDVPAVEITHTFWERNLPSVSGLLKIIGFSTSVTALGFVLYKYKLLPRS
row,Compound,outcome
1,COc1cc(/C=C/C(=O)CC(=O)/C=C/c2ccc(O)c(OC)c2)ccc1O,inactive
2,COc1cc(CCC(=O)CC(=O)CCc2ccc(O)c(OC)c2)ccc1O,inactive
